Measurements published in PubChem BioAssay AID894 (National Center for Advancing Translational Sciences (NCATS), 2007).
Out of some 150,000 compounds screened, about 6,500 (4.3%) were called active. Inconclusive results (about 12%) are left out. The sample holds actives, similar compounds and a random draw of the others, so the mix is not that of the screen. A number with no mark means an inactive call. Calls follow the shape of the dose curve; as a rule, active = well fitted inhibition curve with a large enough effect (not every such curve was filed as active); inconclusive = small, poorly fitted or top-dose-only effect, or another doubt; inactive = no such curve, though single readings can be large or run the other way.

The compounds below were run against 15-hydroxyprostaglandin dehydrogenase [NAD(+)] (Homo sapiens) (UniProt P15428) (assay: qHTS Assay for Inhibitors of HPGD (15-Hydroxyprostaglandin Dehydrogenase)). Conditions: purified HPGD, NADH fluorescence kinetic, PGE2 substrate; activity change, negative = inhibition: hits give low values.
Chain of 15-hydroxyprostaglandin dehydrogenase [NAD(+)] (Homo sapiens) (P15428 whole entry, looked up): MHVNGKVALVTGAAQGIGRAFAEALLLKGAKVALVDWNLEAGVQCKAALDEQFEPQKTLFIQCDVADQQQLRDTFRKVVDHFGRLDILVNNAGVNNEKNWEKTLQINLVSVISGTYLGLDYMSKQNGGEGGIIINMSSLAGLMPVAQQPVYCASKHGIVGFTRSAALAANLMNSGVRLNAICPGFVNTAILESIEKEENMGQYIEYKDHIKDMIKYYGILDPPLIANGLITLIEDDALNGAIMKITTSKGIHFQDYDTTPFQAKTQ
In short: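 NADH formation kinetics: reaction with 30 uM PGE2 and 1 mM NAD+ (final), 20 nM enzyme, Tris-HCl pH 8 with Tween 20, after 15 min compound preincubation at room temperature. Fluorescence change, last versus first of five reads.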
% is scaled to controls: 0 for no effect and ±100 for the full control effect; potency is read from the fitted curve at half-maximal effect.

SMILES	activity change, negative = inhibition [%]	Potency
CC(=O)NS(=O)(=O)c1ccc(NC(=O)C2C3C=CC(C3)C2C(=O)O)cc1 (stereo not given)	-3.59	
COc1ccc(OCc2ccc(-c3nc4ccccc4c(=O)n3N)o2)cc1	-2.6	
Cc1ccc2sc(NNC(=O)c3ccc4c(c3)OCCO4)nc2c1C		11.2 µM (active)
O=C(Nc1ccon1)c1sc2ccccc2c1Cl		15.8 µM (active)
COc1ccc(CC(=O)Nc2cc(S(=O)(=O)N3CCCCC3)ccc2N2CCN(C)CC2)cc1	-7.18	
Cc1ccc(SCC(=O)Nc2ncc(C)s2)cc1	-20.4	
O=C(N/N=C/c1coc2ccccc2c1=O)c1cc2ccccc2o1	-20	
N#C/C(C(=O)N1CCOCC1)=C1/SC(Cc2ccc(F)cc2)C(=O)N1c1ccccc1 (stereo not given)	-13.3	
COc1ccc(Nc2cc(C)nc(-n3nc(C)cc3C)n2)cc1	-0.842	
CN(C)c1cc2c(Nc3ccc4c(cnn4Cc4ccccc4)c3)ncnc2cn1		12.6 µM (active)
COC(=O)c1sc(=S)n(-c2ccccc2)c1N		14.1 µM (active)
CCS(=O)(=O)Nc1ccc(C2=NN(S(=O)(=O)c3ccc(F)cc3)C(c3ccco3)C2)cc1 (stereo not given)		12.6 µM (active)
COc1ccc(N2CCN(Cc3cc(=O)oc4ccc5ccccc5c34)CC2)cc1	-9.86	
CCCCC/C=C\C/C=C\CCCCCCCCCC(=O)O	-12.4	
CS(=O)(=O)N(Cc1ccc(Cl)cc1)c1ccc(C(=O)NCCSCc2ccco2)cc1	-4.85	
O=C(c1cc(-c2ccccc2O)on1)N1CCCC1	-29.8	
Cc1ccc(-c2csc(-c3c[nH]c4ccccc34)n2)cc1	-7.14	
Nc1c(C(=O)NCc2ccccc2)sc2nc3c(cc12)C(=O)CCC3	-24.2	
COC(=O)Cc1ccc(OCC(=O)Nc2ccc(OC(F)(F)F)cc2)cc1	-9.9	
O=C(CSc1nnc2scc(-c3ccc(F)cc3)n12)NCc1ccco1	-3.23	
Cc1ccc(C(=O)OCc2nc(N)nc(Nc3ccccc3C)n2)cc1	-0.25	
COCC(C)NC(=O)c1ccc(Cl)c(Cl)c1 (stereo not given)	-23	
C#CCNc1nc(C(C)C)nc2c1nnn2Cc1ccccc1F	-2.63	
CCOC(=O)Nc1ccccc1N1C(=O)c2ccccc2C1=O	-2.62	
Cc1cccc(-n2c(N)cc(=O)nc2SC(C)C(=O)NC2CCCCC2)c1 (stereo not given)	-19.7	

SMILES	activity change, negative = inhibition [%]	Potency
CCOC(=O)c1c(/N=C/C2C(=O)CC(C)(C)CC2=O)sc(C)c1C	-11.6	
COC(=O)/C=C\C(=O)Nc1cccc([N+](=O)[O-])c1		3.16 µM (active)
Cc1nn(-c2ccccc2)c(Cl)c1C(=O)Nc1ccccc1		14.1 µM (active)
CN(C)C(=O)c1ccc2c(c1)C1C3CCC(C3)C1C(c1ccccc1)N2 (stereo not given)	-9.73	
CCCCCNC(=O)c1cccnc1SCC(=O)Nc1ccccc1OC		10 µM (active)
N#Cc1ccsc1NC(=O)CN1CCN(S(=O)(=O)c2cc(Cl)ccc2Cl)CC1	-24.3	
CC(C)c1ccc(Nc2nnc(SCC(=O)c3nnc(-c4ccccc4)o3)s2)cc1		31.6 µM (active)
CC(=O)Nc1ccn(Cc2c(F)cccc2Cl)n1	-0.326	
O=C(CCOc1ccccc1)NCc1ccccc1	-13.4	
O=C(NCC1CCCO1)/C(=C/c1ccc(Cl)cc1)NC(=O)c1ccccc1 (stereo not given)	-23	
CN(Cc1ccccc1)c1nc2c(c(=O)[nH]c(=O)n2C)n1CCSc1nc2ccccc2[nH]1	-9.14	
O=C(/C=C/c1ccc(Cl)cc1)N1CCN(c2ccccc2[N+](=O)[O-])CC1	-15	
CCOc1ncccc1C(=O)N(CC)CC(=O)Nc1ccc(NC(C)=O)cc1	-1.26	
O=C(CCCOc1ccccc1)NCc1ccco1		12.6 µM (active)
Oc1ccc(Br)cc1C=Nc1ccc2[nH]ncc2c1	-20.6	
C=CCSC1=C(C#N)C(c2cc(Br)c(O)c(OC)c2)CC(=O)N1 (stereo not given)		17.8 µM (active)
O=C(NCCCCCCNC(=O)NCc1ccco1)NCc1ccco1	-9.22	
O=C1CC(c2cccc(Cl)c2)CC(O)=C1C=Nc1ccccc1 (stereo not given)	-9.88	
CCS(=O)(=O)N1Cc2ccccc2CC1C(=O)Nc1nc2ccc(F)cc2s1 (stereo not given)	-14	
C=CCN1c2ccccc2[C@]23C[C@@H](C(=O)OC)N(S(=O)(=O)c4ccc([N+](=O)[O-])cc4)C2=NC(C(=O)OC)=C(C(=O)OC)[C@H]13	-18.4	
Cc1ccc(NC(=S)NCc2ccccc2Cl)c(C)c1	-27.2	
O=C(CN1CCN(c2ccc(O)cc2)CC1)NC1CCCc2ccccc21 (stereo not given)	-19.6	
CCc1ccccc1NC(=O)c1cccs1	-5.77	
O=C(O)C[C@@H]1NC(=O)[C@H](Cc2ccccc2)NC1=O	-8.82	
O=C(NNc1ccccn1)c1ccc(Cl)nc1	-23	

SMILES	activity change, negative = inhibition [%]	Potency
C=CCN(CC=C)S(=O)(=O)c1ccc(C(=O)Nc2nc3c(s2)CCc2ccccc2-3)cc1	-28.8	
COCCNc1nc(N)c([N+](=O)[O-])c(NCCO)n1	-10.5	
COc1cc(CC(=O)NCc2cccs2)cc(OC)c1OC	-17	
CC(=O)c1c(N2CCOCC2)nc(=S)n(-c2cc(C)ccc2C)c1C	-12.5	
Cc1ccc(-n2c(SCC(=O)Nc3ncc(Cl)cc3Cl)nc3ccccc32)cc1	-16.1	
CC(CNC(=O)c1ccc(Br)o1)NC(=O)c1ccc(Br)o1 (stereo not given)	-8.51	
O=C(Cc1ccc(-n2c(=O)c3sccc3n(Cc3ccc(F)cc3)c2=O)cc1)NCc1ccco1	-7.92	
Cc1ccc(NC(=O)N2CCC(c3nc4c(nnn4Cc4c(F)cccc4Cl)c(=O)[nH]3)CC2)cc1		12.6 µM (active)
CCOc1ccc(C(=O)NC(=S)Nc2ccc(NC(=O)C(C)C)cc2)cc1[N+](=O)[O-]	-3.94	
CC(Cc1cccs1)NC(=O)NC1CCCCC1 (stereo not given)	-17.9	
S=c1[nH]nc(-c2ccco2)n1/N=C/c1ccc(Br)s1		2.82 µM (active)
CC(C)(C)C(=O)NC(NC(=S)Nc1ccc(S(N)(=O)=O)cc1)C(Cl)(Cl)Cl (stereo not given)	-0.407	
O=C(CSc1nnc(-c2cccs2)n1-c1ccccc1)NCc1ccco1	-2.44	
COc1ccc2c(c1)CCc1c(C(=O)N3CCc4ccccc4C3)noc1-2		17.8 µM (active)
Cc1ccsc1C(=O)N/N=C/c1ccc([N+](=O)[O-])cc1	-12.4	
COc1ccc2c(c1)CCc1c(C(=O)N3CCCC3)noc1-2		20 µM (active)
Cc1ccccc1Nc1nc(N)nc(CSc2ccccc2)n1	-2.99	
CCOc1ccc(NC(=O)c2ccc(CSc3nnnn3C)cc2)cc1	-4.67	
CN(C)C(CNC(=O)CCCOc1ccccc1)c1ccco1 (stereo not given)	-16.9	
CCC(=O)/C=C1\Sc2ccccc2N1CC	-16.1	
Cc1cc(C)n(C(=O)CCNC(=O)c2ccccc2Cl)n1		15.8 µM (active)
C=CCn1c(SCc2ccc(Cl)c(Cl)c2)nnc1C(CO)NC(=O)c1ccc(OC)cc1 (stereo not given)	-18.7	
COc1cc(OC)c(-n2cc(-c3ccc(Cl)cc3)[nH]c2=O)cc1Cl		7.08 µM (active)
O=C(Oc1ccccc1)c1ccc2nccnc2c1	-13	
Cc1cc(C=O)c(C)n1-c1ccc(NC2CCCCC2)c([N+](=O)[O-])c1		7.94 µM (active)

SMILES	activity change, negative = inhibition [%]	Potency
O=C(c1cc(-c2ccc(O)cc2)on1)N1CCCc2ccccc21	-28	
N#CC1=C(N)N(c2ccccc2)C2=C(C(=O)CCC2)C1c1ccccc1 (stereo not given)	-8.89	
CCC(C)C(=O)Nc1cc([N+](=O)[O-])ccc1Cl (stereo not given)	-1.06	
COc1cc(Cl)c(C)cc1NC(=O)[C@@H]1CCCN1C(=O)c1cccs1	-4.97	
O=C(COc1ccccc1)N1CCc2ccccc2C1	-7.89	
Nc1nnc(SCC(=O)OCc2ccc(Cl)c(Cl)c2)s1	-17.6	
Cn1ncc2c(Nc3cccc4ccccc34)ncnc21	-9.06	
O=C1c2ccccc2C(O)N1Cc1ccccc1 (stereo not given)	-28.7	
Cc1ccc(Cn2ccc(NC(=O)c3cc(C(C)C)on3)n2)cc1	-19.4	
Cc1sc(NC(=O)C2C3CCC(O3)C2C(=O)O)c(C(=O)OC(C)C)c1-c1ccc(Cl)cc1 (stereo not given)		35.5 µM (active)
CN(C)c1ccc(/C=N\S(=O)(=O)c2ccccc2)cc1	-10.7	
CCOC(=O)/C=C/C(=O)OCC(=O)NC(c1ccccc1)c1ccccc1	-29.7	
CCOc1cc(CNCc2ccccn2)ccc1OCC(=O)NC(C)(C)C	-9.37	
Cc1nn(-c2ccccc2)c(C)c1NC(=O)CCl	-8.71	
O=C(C1CCN(c2nnc(-n3cccc3)s2)CC1)N1CCc2ccccc2C1		14.1 µM (active)
O=C(CC1NCCNC1=O)Nc1cc(Cl)cc(Cl)c1 (stereo not given)	-10.9	
CC(C)Cc1cc(C(=O)NCCc2ccccc2)no1	-20.6	
S=C(NCc1ccc(Cl)cc1)NC1CCCCC1	-2.44	
O=c1[nH]c(-c2cccs2)nc2ccccc12		15.8 µM (active)
COc1cccc(/C=N/Nc2ncc(C(F)(F)F)cc2Cl)c1O	-13.5	
Cc1ccccc1NC(=S)N(CCCN1CCOCC1)Cc1cccs1	8.96	
CCCCC(O)(CCCC)C(=O)NN(C(=O)CCl)c1ccccc1	-6.18	
COc1ccccc1-c1nnc(NC(=O)c2cccc(N3C(=O)CCC3=O)c2)o1	-9.42	
Cc1ccc(Cc2c(C)nc3nc(SCC(=O)NCCN4CCOCC4)nn3c2C)cc1	-11.4	
O=C(Nc1cn(-c2ccccc2)nc1-c1ccccc1)c1ccccc1	-2.03	
